From PubChem BioAssay (NCI)
The panel holds about 83,000 compounds, 20% with a hit somewhere; the sample as a whole holds those more often.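 48-hour exposure, single concentration, 96-well plates; percent growth endpoint where 0 means no net growth. Active: below 10.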 Values without a mark were called inactive. Active and inactive are the calls of the source.

What was measured:
Assay in all cases: NCI-60 one-dose screen, 48 h (100 = growth as untreated, 0 = no growth, -100 = all killed)
Conditions in all cases: 10 µM unless noted
[1] = tested on: T-47D breast
[2] = tested on: BT-549 breast
[3] = tested on: MDA-MB-435 melanoma
[4] = tested on: SW-620 colon
[5] = tested on: MCF7 breast
[6] = tested on: HCT-116 colon
[7] = tested on: HCC-2998 colon
[8] = tested on: KM12 colon

Structure (SMILES)	growth [1]	growth [2]	growth [3]	growth [4]	growth [5]	growth [6]	growth [7]	growth [8]
O=C(O)c1ccc(N=CC(=O)c2ccc(-c3ccccc3)cc2)cc1	100%	103%	103%	93.3%	97.6%	97.9%	96.7%	102%
COc1ccc(C2C(C#N)=C(N)Oc3n[nH]c(-c4cccs4)c32)cc1I (centres undefined)	94.4%	92.1%	66.7%	83.8%	69.4%	91.9%	95.9%	86.2%
O=C(O)c1ccc(NC(=O)c2ccc(-c3cccc([N+](=O)[O-])c3)o2)cc1	102%	107%	100%	96%	89.8%	105%	99.3%	99.5%
COc1ccc(-c2nc3ccc(-c4nc5ccc(N6CCN(c7ccc(F)cc7)CC6)cc5[nH]4)cc3[nH]2)cc1OC	43.8%	76.3%	90.1%	46.5%	9.99% (active)	11.2%	95.1%	95%
COc1ccc(/C=N/C2=C(C#N)C(c3ccc(N(C)C)cc3)c3ccc4ccccc4c3O2)cc1 (centres undefined)	72%	48.4%	4% (active)	46.1%	45%	43.4%	96.3%	44.1%
CCOC(=O)c1c(CN2CCN(C)CC2)nc2ccc(Cl)cc2c1-c1ccccc1	74.3%	58.5%	53.5%	94.8%	47.6%	63.7%	-0.061% (active)	76.2%
CCOC(=O)c1csc(NC(=O)COc2cccc(/C=C3\CSc4ccccc4C3=O)c2)n1	73.8%	-88% (active)	17.9%	-65.5% (active)	2.02% (active)	4.95% (active)	-31.8% (active)	-64.4% (active)
COc1ccc(SC2c3cc(OC)c(OC)cc3Oc3nc(N)c(C#N)c(N)c32)cc1 (centres undefined)	-41.9% (active)	-79.1% (active)	-84.4% (active)	-64.5% (active)	-58.9% (active)	-88.6% (active)	-84.3% (active)	-79% (active)
COc1ccc2[nH]cc(-c3noc(C(=O)c4cn(C)c5ccc(F)cc45)n3)c2c1	83.8%	88.9%	102%	95.1%	58.8%	101%	101%	92.6%
COc1cc(C)c(C2C(C#N)=C(N)Oc3n[nH]c(-c4cccs4)c32)cc1C(C)C (centres undefined)	84.4%	102%	105%	101%	91.5%	103%	93.5%	98.6%
COc1ccc(-c2n[nH]nc2-c2csc3ccccc23)cc1OC	28.5%	16.9%	-31.8% (active)	21.3%	17.1%	22.4%	72.1%	27.6%
O=C(/C=C/c1ccccc1)c1ccc(O)c(CN2CCN(c3cc4c(cc3F)c(=O)c(C(=O)O)cn4C3CC3)CC2)c1	27.9%	28.2%	18.6%	23.4%	8% (active)	3.95% (active)	41.2%	31.8%
COc1cc(-c2nn(-c3ccc(Br)cc3)cc2C(=O)O)ccc1O	98.5%	98.8%	97%	105%	81.5%	97.9%	108%	94.8%
O=c1cc(CSc2nnc(-c3ccc(F)cc3)o2)c2ccc3ccccc3c2o1	100%	111%	106%	94.5%	93.5%	93.2%	95.4%	100%
CCNC(=O)Oc1ccc(/C(=C(\C)c2ccc(Cl)cc2)c2ccc(OCCN(CC)CC)cc2)cc1	25.5%	68.8%	25%	2.28% (active)	16.5%	38.6%	51%	37.5%
O=C(Nc1ccc(Cl)cc1)c1cc2cc(F)ccc2cc1O	-7.01% (active)	1.77% (active)	10.5%	15.5%	7.1% (active)	12.3%	27.8%	12.3%
O=C1c2cc3c(cc2-c2c1c1ccc(F)cc1c(=O)n2CCCNCCO)OCO3	-17.7% (active)	-20% (active)	-71.5% (active)	-41.5% (active)	-65.5% (active)	-43.1% (active)	-65.7% (active)	-29.9% (active)
O=C(/C=C/c1ccc(C(F)(F)F)cc1)Nc1ccc(C=C2c3ccccc3C(=O)c3ccccc32)cc1	50.3%	57.6%	6.92% (active)	65.3%	46.5%	38.3%	78.3%	25.9%
Nc1n[nH]c2ccc([C@@H]3Nc4ccc5cn[nH]c5c4[C@H]4C5CCC(C5)[C@@H]34)cc12 (some centres undefined)	57.5%	20.9%	-47.7% (active)	19%	15.2%	12.9%	24.3%	17.6%
CSc1nc2c(c(=O)[nH]1)C1(C(=O)Nc3ccccc31)c1c(nc(SC)[nH]c1=O)N2	111%	107%	104%	99.1%	102%	106%	104%	103%

Structure (SMILES)	growth [1]	growth [2]	growth [3]	growth [4]	growth [5]	growth [6]	growth [7]	growth [8]
O=C(COc1ccc(-c2nc3cc(Cl)c(Cl)cc3[nH]2)cc1)N=Nc1c(O)[nH]c2ccccc12	-37.9% (active)	64.7%	25.6%	-32.3% (active)	-49.7% (active)	16.2%	-3.87% (active)	-38.8% (active)
C(=N/Nc1ncc(-c2cc3cc(-c4ccccc4)ccc3o2)s1)/c1cccs1	100%	110%	95.9%	99.7%	89.7%	91.5%	100%	97%
O=C1/C(=C/c2cn(-c3ccccc3)nc2-c2ccccc2)SC(=S)N1CCc1ccccc1	96.5%	109%	97.6%	100%	95.3%	102%	107%	100%
COc1cc(/C=C/C(=O)c2cccnc2Nc2ccc(F)cc2)cc(OC)c1OC	61.4%	39.5%	28.4%	21.6%	8.82% (active)	13.9%	21.7%	24.6%
COc1cccc(-c2nc3sccn3c2-c2ccnc(NCCCNS(=O)(=O)c3cccc(F)c3)c2)c1	-8.47% (active)	6.32% (active)	12.2%	50%	24.8%	20.8%	64.7%	23.2%
COc1ccc(N=Nc2nccs2)c(O)c1	36.5%	74.1%	58.7%	34.4%	20.4%	22.3%	60.8%	33.3%
Cc1ccccc1COc1ccc(-c2onc(C)c2-c2ccc(Cl)cc2)cc1	61.1%	66.2%	-1.01% (active)	31.7%	31.7%	34%	86.6%	54.3%
CC(=O)NCC1c2c(n(C)c3c(Cl)c(Cl)ccc23)C(=O)NC1(C)C (centres undefined)	98.5%	102%	96.4%	113%	92.1%	94.8%	93%	118%
COc1ccc(CCNc2nc(SC)nc(-c3cccc([N+](=O)[O-])c3)c2C#N)cc1OC	79.3%	42.2%	87.7%	92.9%	86.8%	82%	93.6%	99.1%
COc1cccc(/C=C2\Oc3cc(OCCN4CCCC4)ccc3C2=O)c1	91.4%	80.4%	99.5%	86.9%	77.4%	78%	82.6%	97.8%
C#CCOc1ccc2ncnc(N3CCN(C(=O)CCl)CC3)c2c1	-48.7% [8.25 µM] (active)	56.8% [8.25 µM]	86.6% [8.25 µM]	47.1% [8.25 µM]	65.1% [8.25 µM]	27.7% [8.25 µM]	112% [8.25 µM]	108% [8.25 µM]
COc1ccc(SC2c3ccc(C)cc3Oc3nc(N)c(C#N)c(N)c32)cc1 (centres undefined)	-34.5% (active)	-72.9% (active)	-69.6% (active)	-65.2% (active)	-48.6% (active)	-64.4% (active)	-78.9% (active)	3.92% (active)
CCOC(=O)n1cc(-c2nonc2-c2cn(C)c3ncccc23)c2cc(F)ccc21	10.4%	93.1%	94.7%	89.5%	27.2%	69.5%	86.4%	73.5%
CC1CCNC(C)C1 (centres undefined)	104%	105%	107%	100%	96.8%	108%	103%	106%
CC1=C(O)C(=O)C(C(C#N)(C#N)C(C#N)C#N)C1 (centres undefined)	107%	95%	96.8%	102%	92.1%	102%	95.3%	97.7%
COc1ccc(/C=C/c2nc(-c3n[nH]c(=O)n3-c3ccccc3)c3ccccc3n2)cc1	89.3%	111%	99.4%	89.6%	90.6%	104%	112%	94.2%
O=C1/C(=C(/c2ccccc2)N2CCOCC2)Cc2ccccc21	-34.4% (active)	-7.68% (active)	12.6%	0.554% (active)	17.9%	-46.3% (active)	-71.8% (active)	36.2%
O=c1ccccc(-c2ccc(-c3ccco3)cc2)c1O	28.7%	28.1%	26.3%	27.8%	15.3%	21.8%	41.1%	23%
O=C1Nc2c(ccc(Cl)c2Cl)/C1=C\c1ccc(C(F)(F)F)cc1	77.2%	75.2%	95.4%	67.1%	52.1%	68.2%	92.4%	71.2%
COc1ccc(-c2nn(-c3ccc(Cl)cc3)cc2-c2nc3ccccc3[nH]2)cc1	87.9%	113%	97.7%	84.6%	74.3%	87%	109%	102%

Structure (SMILES)	growth [1]	growth [2]	growth [3]	growth [4]	growth [5]	growth [6]	growth [7]	growth [8]
C=CC(COC(c1ccccc1)(c1ccccc1)c1ccccc1)N(CC)CC (centres undefined)	54.8%	81.5%	61.2%	51.3%	33.4%	35.9%	63%	54.6%
CNC(=O)c1cc(Oc2ccc(NC(=O)Nc3ccc(Cl)c(SC)c3)c(F)c2)ccn1	-3.32% (active)	64.7%	32.6%	67.5%	30%	30.8%	51.3%	29.3%
Cc1ccc(NC(=O)/C=C/c2ccccc2)c(C(N)=O)c1	27.6%	94%	-45.5% (active)	22.7%	15.7%	34.4%	80.8%	14.4%
Cc1cc(N[C@@H]2CCC[C@H](Nc3ccnc4cc(Cl)ccc34)C2)nc(N2CCCCCC2)n1	-41.8% (active)	-87.9% (active)	-91.7% (active)	-76.5% (active)	-63.1% (active)	-88.6% (active)	-83.7% (active)	-39% (active)
OCCNc1nccc(N2CCN(c3ccnc4cc(Cl)ccc34)CC2)n1	69%	68.3%	7.31% (active)	44.4%	34.2%	47.1%	86.4%	60.8%
CN1C(=O)C2(SCC(C(=O)NCc3ccccc3)N2C(=O)C2CCCCC2)c2ccccc21 (centres undefined)	101%	98.3%	81.2%	91.8%	94.8%	96.2%	109%	92.1%
CN(C)S(=O)(=O)c1ccc(S(=O)(=O)Nc2cccc(Cl)c2N2CCCCC2)cc1	67.4%	88.4%	92.3%	97.1%	84.1%	61.6%	94.5%	94.5%
Cc1ncc(C(=O)Nc2ccc(CN3CCN(C)CC3)c(C(F)(F)F)c2)cc1C#Cc1cnc2cccnn12	40%	-10.8% (active)	-54.1% (active)	-5.14% (active)	2.92% (active)	0.541% (active)	11.1%	-0.978% (active)
c1ccc(Cn2cc(-c3nc4ccccc4s3)c3cccnc32)cc1	94%	106%	104%	105%	75.4%	100%	107%	92.6%
O=c1cc(CSc2nnc(SCc3cc(=O)oc4c3ccc3ccccc34)o2)c2ccc3ccccc3c2o1	78.6%	107%	112%	98.1%	93.7%	104%	101%	98.2%
C#CCOc1ccc2ncnc(N3CCC(NC(=O)CCl)CC3)c2c1	71% [8.25 µM]	64.2% [8.25 µM]	68.1% [8.25 µM]	55.8% [8.25 µM]	51.9% [8.25 µM]	56.5% [8.25 µM]	107% [8.25 µM]	96.5% [8.25 µM]
CCN(CC)S(=O)(=O)c1ccc(OC)c(NC(=O)c2[nH]c(C)c3c2CCCCC3=O)c1	16.6%	59.8%	31.3%	67%	19%	33.7%	42.3%	47.9%
Nc1nc2ccc3[nH]ncc3c2c2c1CCCC2	11%	-9.88% (active)	6.3% (active)	1.68% (active)	7.3% (active)	1.33% (active)	9.63% (active)	-1.31% (active)
CC[C@]1(O)C[C@@H]2CN(CCc3c([nH]c4ccccc34)[C@@](C(=O)OC)(c3cc4c(cc3OC)N(C)[C@H]3[C@@](O)(C(N)=O)[C@H](O)[C@]5(CC)[C@@H]6C[C@@H]6CN6CC[C@]43[C@@H]65)C2)C1	92.9%	11.5%	-40% (active)	26.7%	18.9%	6.89% (active)	24.9%	11.9%
CS(=O)(=O)c1ccc(-n2nc(-c3ccc(Br)cc3)c3ccccc3c2=O)cc1	86.5%	91.1%	103%	104%	85.9%	96.7%	98%	102%
CCOC(=O)c1sc2nc(-c3cccc(OC)c3)nc(N3CCOCC3)c2c1C	92.8%	94.9%	96.9%	110%	90.4%	96.6%	99.6%	97.5%
O=C1Nc2cc(-c3ccc(O)cc3)ccc2/C1=C/c1ccc[nH]1	0.283% (active)	16.9%	7.05% (active)	14.1%	1.73% (active)	4.68% (active)	-13.9% (active)	2.31% (active)
Clc1ccc2c(NCCNc3nc(N4CCOCC4)nc4ccccc34)ccnc2c1	-15% (active)	93.5%	-8.79% (active)	11.2%	38.8%	-7.53% (active)	32.3%	13.3%
